# Laboratory results taken from PMC11062922 (Nature Chemical Biology, 2023).
# Like-named read-outs stand apart in the source and are kept apart here.
# Assays:
# Conditions in all cases: read-out: apparent Kd, n = 1
# NUAK2 = system: NUAK2
# PAK6 = system: PAK6
# RET = system: RET
# [1] = compound concentrations:100 nM and 1000 nM (sheet 'Lestaurtinib' of Supplementary Table 1),run:Lestaurtinib_03252_R1,Plate:MR032
# [2] = compound concentrations:100 nM and 1000 nM (sheet 'Lestaurtinib' of Supplementary Table 1),run:Lestaurtinib_03260_R2,Plate:MR033
# [3] = compound concentrations:100 nM and 1000 nM (sheet 'Lestaurtinib' of Supplementary Table 1),run:Lestaurtinib_02339_R2,Plate:MR001
# [4] = compound concentrations:100 nM and 1000 nM (sheet 'Lestaurtinib' of Supplementary Table 1),run:Lestaurtinib_02364_R3,Plate:MR002
# [5] = compound concentrations:100 nM and 1000 nM (sheet 'Lestaurtinib' of Supplementary Table 1),run:Lestaurtinib_02367_R3,Plate:MR003
# [6] = compound concentrations:100 nM and 1000 nM (sheet 'Lestaurtinib' of Supplementary Table 1),run:Lestaurtinib_02381_R3,Plate:MR004
# [7] = compound concentrations:100 nM and 1000 nM (sheet 'Lestaurtinib' of Supplementary Table 1),run:Lestaurtinib_02422_R3,Plate:MR006
# [8] = compound concentrations:100 nM and 1000 nM (sheet 'Lestaurtinib' of Supplementary Table 1),run:Lestaurtinib_02437_R1,Plate:MR007
substance,measurement,setting,value
Lestaurtinib,potency estimated from few doses,"NUAK2; compound concentrations:100 nM and 1000 nM (sheet 'Lestaurtinib' of Supplementary Table 1),run:Lestaurtinib_03172_R1,Plate:MR031",98.7 nM
same,potency estimated from few doses,NUAK2; [1],45.5 nM
same,potency estimated from few doses,"NUAK2; compound concentrations:100 nM and 1000 nM (sheet 'Lestaurtinib' of Supplementary Table 1),run:Lestaurtinib_03252_R2,Plate:MR032",831 nM
same,potency estimated from few doses,NUAK2; [2],387 nM
same,potency estimated from few doses,PAK6; [3],151 nM
same,potency estimated from few doses,"PAK6; compound concentrations:100 nM and 1000 nM (sheet 'Lestaurtinib' of Supplementary Table 1),run:Lestaurtinib_02364_R2,Plate:MR002",137 nM
same,potency estimated from few doses,PAK6; [4],91000 nM
same,potency estimated from few doses,PAK6; [5],89.2 nM
same,potency estimated from few doses,"PAK6; compound concentrations:100 nM and 1000 nM (sheet 'Lestaurtinib' of Supplementary Table 1),run:Lestaurtinib_02381_R1,Plate:MR004",771 nM
same,potency estimated from few doses,PAK6; [6],136 nM
same,potency estimated from few doses,"PAK6; compound concentrations:100 nM and 1000 nM (sheet 'Lestaurtinib' of Supplementary Table 1),run:Lestaurtinib_02407_R1,Plate:MR005",1800 nM
same,potency estimated from few doses,"PAK6; compound concentrations:100 nM and 1000 nM (sheet 'Lestaurtinib' of Supplementary Table 1),run:Lestaurtinib_02407_R2,Plate:MR005",521 nM
same,potency estimated from few doses,"PAK6; compound concentrations:100 nM and 1000 nM (sheet 'Lestaurtinib' of Supplementary Table 1),run:Lestaurtinib_02407_R3,Plate:MR005",1490 nM
same,potency estimated from few doses,PAK6; [7],1350 nM
same,potency estimated from few doses,PAK6; [8],42.8 nM
same,potency estimated from few doses,"PAK6; compound concentrations:100 nM and 1000 nM (sheet 'Lestaurtinib' of Supplementary Table 1),run:Lestaurtinib_02437_R2,Plate:MR007",638 nM
same,potency estimated from few doses,"PAK6; compound concentrations:100 nM and 1000 nM (sheet 'Lestaurtinib' of Supplementary Table 1),run:Lestaurtinib_02437_R3,Plate:MR007",165 nM
same,potency estimated from few doses,"PAK6; compound concentrations:100 nM and 1000 nM (sheet 'Lestaurtinib' of Supplementary Table 1),run:Lestaurtinib_02438_R2,Plate:MR008",113 nM
same,potency estimated from few doses,"PAK6; compound concentrations:100 nM and 1000 nM (sheet 'Lestaurtinib' of Supplementary Table 1),run:Lestaurtinib_02443_R1,Plate:MR009",830 nM
same,potency estimated from few doses,"PAK6; compound concentrations:100 nM and 1000 nM (sheet 'Lestaurtinib' of Supplementary Table 1),run:Lestaurtinib_02443_R2,Plate:MR009",1300 nM
same,potency estimated from few doses,"PAK6; compound concentrations:100 nM and 1000 nM (sheet 'Lestaurtinib' of Supplementary Table 1),run:Lestaurtinib_02443_R3,Plate:MR009",169 nM
same,potency estimated from few doses,"PAK6; compound concentrations:100 nM and 1000 nM (sheet 'Lestaurtinib' of Supplementary Table 1),run:Lestaurtinib_02473_R3,Plate:MR010",121 nM
same,potency estimated from few doses,"PAK6; compound concentrations:100 nM and 1000 nM (sheet 'Lestaurtinib' of Supplementary Table 1),run:Lestaurtinib_02482_R2,Plate:MR011",852 nM
same,potency estimated from few doses,"PAK6; compound concentrations:100 nM and 1000 nM (sheet 'Lestaurtinib' of Supplementary Table 1),run:Lestaurtinib_02482_R3,Plate:MR011",797 nM
same,potency estimated from few doses,"PAK6; compound concentrations:100 nM and 1000 nM (sheet 'Lestaurtinib' of Supplementary Table 1),run:Lestaurtinib_02487_R1,Plate:MR012",1690 nM
same,potency estimated from few doses,"PAK6; compound concentrations:100 nM and 1000 nM (sheet 'Lestaurtinib' of Supplementary Table 1),run:Lestaurtinib_02487_R3,Plate:MR012",100 nM
same,potency estimated from few doses,"PAK6; compound concentrations:100 nM and 1000 nM (sheet 'Lestaurtinib' of Supplementary Table 1),run:Lestaurtinib_02496_R2,Plate:MR013",1370 nM
same,potency estimated from few doses,"PAK6; compound concentrations:100 nM and 1000 nM (sheet 'Lestaurtinib' of Supplementary Table 1),run:Lestaurtinib_02496_R3,Plate:MR013",1590 nM
same,potency estimated from few doses,"PAK6; compound concentrations:100 nM and 1000 nM (sheet 'Lestaurtinib' of Supplementary Table 1),run:Lestaurtinib_02566_R1,Plate:MR014",49.6 nM
same,potency estimated from few doses,"PAK6; compound concentrations:100 nM and 1000 nM (sheet 'Lestaurtinib' of Supplementary Table 1),run:Lestaurtinib_02566_R3,Plate:MR014",35.1 nM
same,potency estimated from few doses,"PAK6; compound concentrations:100 nM and 1000 nM (sheet 'Lestaurtinib' of Supplementary Table 1),run:Lestaurtinib_02572_R3,Plate:MR015",1350 nM
same,potency estimated from few doses,"PAK6; compound concentrations:100 nM and 1000 nM (sheet 'Lestaurtinib' of Supplementary Table 1),run:Lestaurtinib_02577_R1,Plate:MR016",1350 nM
same,potency estimated from few doses,"PAK6; compound concentrations:100 nM and 1000 nM (sheet 'Lestaurtinib' of Supplementary Table 1),run:Lestaurtinib_02584_R1,Plate:MR017",953 nM
same,potency estimated from few doses,"PAK6; compound concentrations:100 nM and 1000 nM (sheet 'Lestaurtinib' of Supplementary Table 1),run:Lestaurtinib_02584_R3,Plate:MR017",896 nM
same,potency estimated from few doses,"PAK6; compound concentrations:100 nM and 1000 nM (sheet 'Lestaurtinib' of Supplementary Table 1),run:Lestaurtinib_02601_R2,Plate:MR018",846 nM
same,potency estimated from few doses,"PAK6; compound concentrations:100 nM and 1000 nM (sheet 'Lestaurtinib' of Supplementary Table 1),run:Lestaurtinib_02601_R3,Plate:MR018",974 nM
same,potency estimated from few doses,"PAK6; compound concentrations:100 nM and 1000 nM (sheet 'Lestaurtinib' of Supplementary Table 1),run:Lestaurtinib_02606_R1,Plate:MR019",1440 nM
same,potency estimated from few doses,"PAK6; compound concentrations:100 nM and 1000 nM (sheet 'Lestaurtinib' of Supplementary Table 1),run:Lestaurtinib_02606_R2,Plate:MR019",722 nM
same,potency estimated from few doses,"PAK6; compound concentrations:100 nM and 1000 nM (sheet 'Lestaurtinib' of Supplementary Table 1),run:Lestaurtinib_02624_R1,Plate:MR020",730 nM
same,potency estimated from few doses,"PAK6; compound concentrations:100 nM and 1000 nM (sheet 'Lestaurtinib' of Supplementary Table 1),run:Lestaurtinib_02624_R2,Plate:MR020",686 nM
same,potency estimated from few doses,"PAK6; compound concentrations:100 nM and 1000 nM (sheet 'Lestaurtinib' of Supplementary Table 1),run:Lestaurtinib_02624_R3,Plate:MR020",783 nM
same,potency estimated from few doses,"PAK6; compound concentrations:100 nM and 1000 nM (sheet 'Lestaurtinib' of Supplementary Table 1),run:Lestaurtinib_02748_R1,Plate:MR024",896 nM
same,potency estimated from few doses,"PAK6; compound concentrations:100 nM and 1000 nM (sheet 'Lestaurtinib' of Supplementary Table 1),run:Lestaurtinib_02752_R1,Plate:MR025",793 nM
same,potency estimated from few doses,"PAK6; compound concentrations:100 nM and 1000 nM (sheet 'Lestaurtinib' of Supplementary Table 1),run:Lestaurtinib_02752_R2,Plate:MR025",782 nM
same,potency estimated from few doses,"PAK6; compound concentrations:100 nM and 1000 nM (sheet 'Lestaurtinib' of Supplementary Table 1),run:Lestaurtinib_02752_R3,Plate:MR025",799 nM
same,potency estimated from few doses,"PAK6; compound concentrations:100 nM and 1000 nM (sheet 'Lestaurtinib' of Supplementary Table 1),run:Lestaurtinib_02765_R2,Plate:MR026",766 nM
same,potency estimated from few doses,"PAK6; compound concentrations:100 nM and 1000 nM (sheet 'Lestaurtinib' of Supplementary Table 1),run:Lestaurtinib_02766_R1,Plate:MR027",519 nM
same,potency estimated from few doses,"PAK6; compound concentrations:100 nM and 1000 nM (sheet 'Lestaurtinib' of Supplementary Table 1),run:Lestaurtinib_02766_R2,Plate:MR027",66 nM
same,potency estimated from few doses,"PAK6; compound concentrations:100 nM and 1000 nM (sheet 'Lestaurtinib' of Supplementary Table 1),run:Lestaurtinib_02766_R3,Plate:MR027",696 nM
same,potency estimated from few doses,"PAK6; compound concentrations:100 nM and 1000 nM (sheet 'Lestaurtinib' of Supplementary Table 1),run:Lestaurtinib_02768_R1,Plate:MR028",996 nM
same,potency estimated from few doses,"PAK6; compound concentrations:100 nM and 1000 nM (sheet 'Lestaurtinib' of Supplementary Table 1),run:Lestaurtinib_02795_R1,Plate:MR022",648 nM
same,potency estimated from few doses,"PAK6; compound concentrations:100 nM and 1000 nM (sheet 'Lestaurtinib' of Supplementary Table 1),run:Lestaurtinib_02795_R2,Plate:MR022",528 nM
same,potency estimated from few doses,"PAK6; compound concentrations:100 nM and 1000 nM (sheet 'Lestaurtinib' of Supplementary Table 1),run:Lestaurtinib_02795_R3,Plate:MR022",1440 nM
same,potency estimated from few doses,"PAK6; compound concentrations:100 nM and 1000 nM (sheet 'Lestaurtinib' of Supplementary Table 1),run:Lestaurtinib_02802_R1,Plate:MR029",604 nM
same,potency estimated from few doses,"PAK6; compound concentrations:100 nM and 1000 nM (sheet 'Lestaurtinib' of Supplementary Table 1),run:Lestaurtinib_02802_R3,Plate:MR029",85.9 nM
same,potency estimated from few doses,"PAK6; compound concentrations:100 nM and 1000 nM (sheet 'Lestaurtinib' of Supplementary Table 1),run:Lestaurtinib_02896_R1,Plate:MR030",541 nM
same,potency estimated from few doses,"PAK6; compound concentrations:100 nM and 1000 nM (sheet 'Lestaurtinib' of Supplementary Table 1),run:Lestaurtinib_02896_R2,Plate:MR030",1310 nM
same,potency estimated from few doses,"PAK6; compound concentrations:100 nM and 1000 nM (sheet 'Lestaurtinib' of Supplementary Table 1),run:Lestaurtinib_02896_R3,Plate:MR030",785 nM
same,potency estimated from few doses,"PAK6; compound concentrations:100 nM and 1000 nM (sheet 'Lestaurtinib' of Supplementary Table 1),run:Lestaurtinib_03172_R2,Plate:MR031",581 nM
same,potency estimated from few doses,PAK6; [1],825 nM
same,potency estimated from few doses,"PAK6; compound concentrations:100 nM and 1000 nM (sheet 'Lestaurtinib' of Supplementary Table 1),run:Lestaurtinib_03260_R1,Plate:MR033",744 nM
same,potency estimated from few doses,PAK6; [2],805 nM
same,potency estimated from few doses,RET; [3],240 nM
same,potency estimated from few doses,RET; [4],273 nM
same,potency estimated from few doses,"RET; compound concentrations:100 nM and 1000 nM (sheet 'Lestaurtinib' of Supplementary Table 1),run:Lestaurtinib_02367_R1,Plate:MR003",274 nM
same,potency estimated from few doses,"RET; compound concentrations:100 nM and 1000 nM (sheet 'Lestaurtinib' of Supplementary Table 1),run:Lestaurtinib_02367_R2,Plate:MR003",260 nM
same,potency estimated from few doses,RET; [5],265 nM
same,potency estimated from few doses,"RET; compound concentrations:100 nM and 1000 nM (sheet 'Lestaurtinib' of Supplementary Table 1),run:Lestaurtinib_02381_R2,Plate:MR004",218 nM
same,potency estimated from few doses,RET; [6],113 nM
same,potency estimated from few doses,"RET; compound concentrations:100 nM and 1000 nM (sheet 'Lestaurtinib' of Supplementary Table 1),run:Lestaurtinib_02422_R1,Plate:MR006",162 nM
same,potency estimated from few doses,RET; [7],269 nM
same,potency estimated from few doses,RET; [8],142 nM
